G9a inh = qHTS Assay for Inhibitors of Histone Lysine Methyltransferase G9a; actives 8.8% (n = 350,000); Potency, µM (series often up to 102 µM), usual class: inhibitors; Histone-lysine N-methyltransferase EHMT2 (Homo sapiens), Q96KQ7; G9a H3K9 monomethylation, AlphaScreen, 2 h; further: nearly all actives have a fitted effect of over 75% in size
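Readings reflect AlphaScreen signal from monomethyl-H3K9 antibody detection. HMT at 20 nM; substrate b-H3K9 500 nM; cofactor SAM 20 uM; 2 h RT reaction; compounds tested as titrations in qHTS with 15 min preincubation.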
L3MBTL1 block = qHTS Assay for the Inhibitors of L3MBTL1. actives 0.66% (n = 230,000). Potency, µM (doses to about 57.1 µM), most hits filed as inhibitors. AlphaScreen L3MBTL1–H3K9me1 peptide binding. Lethal(3)malignant brain tumor-like protein 1 (Homo sapiens), Q9Y468; further: nearly all actives have a fitted effect of over 60% in size
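AlphaScreen proximity signal between nickel-chelate acceptor and streptavidin donor beads (final 10 ug/mL) reports binding of 50 nM L3MBTL1 to 75 nM biotin-H3 K9me1 peptide; complex incubated with compounds 30 min at room temperature; cefsulodin titration as control.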
BAZ2B inh = qHTS Assay for Inhibitors of BAZ2B; Bromodomain adjacent to zinc finger domain protein 2B (Homo sapiens), Q9UIF8; AlphaScreen BAZ2B-H3K14Ac peptide displacement; Potency, µM (top dose mostly 114 µM), most hits filed as inhibitors; actives 4.4% (n = 360,000); AID 504333, 2011; further: nearly all actives have a fitted effect of over 60% in size
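Compounds, titrated to a top concentration of 110 uM, were incubated 30 min at room temperature with preformed BAZ2B/acetyl-K14 H3 peptide complex (50 nM each). Proximity signal was measured by AlphaScreen after 20 min with beads.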
JMJD2A Tudor = qHTS Assay for Inhibitors of JMJD2A-Tudor Domain. AlphaScreen JMJD2A-Tudor / H3K4me3 peptide binding. actives 4.4% (n = 390,000). AID 504339, 2011. Lysine-specific demethylase 4A (Homo sapiens), O75164. Potency, µM (top dose mostly 114 µM), actives largely listed as inhibitors; further: nearly all actives have a fitted effect of over 50% in size
HP1b binding inh = HTS for Inhibitors of HP1-beta Chromodomain Interactions with Methylated Histone Tails; Chromobox protein homolog 1 (Homo sapiens), P83916; AlphaScreen HP1-beta / biotin-H3K9me3 peptide binding; Potency, µM (doses to about 114 µM), usual class: inhibitors; actives 0.56% (n = 390,000); AID 540317, 2011; further: nearly all actives have a fitted effect of over 70% in size
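Compound inhibition of the preformed complex between 50 nM HP1-beta and 50 nM biotinylated H3K9me3 peptide was read by AlphaScreen. Buffer was PBS pH 7.4 with 0.01% Tween-20. Incubations ran 30 min at room temperature, with 10 ug/mL donor/acceptor beads.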
GLS inhibitor = qHTS for Inhibitors of Glutaminase (GLS); Glutaminase kidney isoform, mitochondrial (Homo sapiens), O94925; GLS enzymatic activity, qHTS titration; Potency, µM (top dose mostly 45.5 µM), hits mostly inhibitors; actives 0.21% (n = 410,000)
Target sequence (O94925 whole entry, looked up, canonical isoform): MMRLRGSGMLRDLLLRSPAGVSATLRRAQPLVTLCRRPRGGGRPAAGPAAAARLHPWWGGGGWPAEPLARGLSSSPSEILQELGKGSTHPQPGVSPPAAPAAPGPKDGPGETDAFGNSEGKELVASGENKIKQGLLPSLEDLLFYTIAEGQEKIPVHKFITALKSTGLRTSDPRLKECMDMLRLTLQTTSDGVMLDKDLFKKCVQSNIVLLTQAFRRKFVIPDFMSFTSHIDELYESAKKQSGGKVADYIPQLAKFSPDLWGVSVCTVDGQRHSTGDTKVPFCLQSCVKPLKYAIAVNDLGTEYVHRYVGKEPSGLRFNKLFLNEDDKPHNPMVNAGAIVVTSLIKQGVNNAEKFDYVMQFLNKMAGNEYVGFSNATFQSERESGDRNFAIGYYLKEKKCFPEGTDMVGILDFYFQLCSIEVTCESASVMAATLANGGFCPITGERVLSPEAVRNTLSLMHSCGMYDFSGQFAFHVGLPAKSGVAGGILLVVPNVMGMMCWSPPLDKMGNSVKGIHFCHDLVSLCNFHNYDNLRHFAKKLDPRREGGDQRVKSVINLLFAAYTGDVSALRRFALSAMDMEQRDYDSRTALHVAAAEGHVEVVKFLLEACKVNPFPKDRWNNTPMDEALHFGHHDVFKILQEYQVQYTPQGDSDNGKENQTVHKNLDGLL
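hKGA in 45 mM KH2PO4 (pH 8.2), 0.02% Tween-20 with compound, then 1mM L-Glutamine (stock as added) plus glutamate oxidase/HRP/Amplex red coupling mix. Fluorescence read initially and after 30 min at RT; signal change reflects glutamate formation.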
Numbers stand for hits; 0 = inactive; ? = inconclusive; - = not tested or not shown; ! = a repeat was not active; [ ] = dose if it differs, or a comment. An excerpt weighted towards active compounds, which were near 10% of everything screened. The call rests on the fitted dose curve; in most records, active means well fitted curve in the direction sought with a large enough effect; inconclusive means small, poorly fitted or top-dose-only effect, or another doubt; inactive means no such curve, though single readings can be large; an effect the other way counts as inactive or inconclusive.

SMILES	G9a inh	L3MBTL1 block	BAZ2B inh	JMJD2A Tudor	HP1b binding inh	GLS inhibitor
Cc1nn2c(C)c(C(=O)NCc3ccc(OC(C)C)cc3)cnc2c1-c1ccc(F)cc1	0	-	0	0	0	0
O=C(O)c1cccc(NC(=S)N/N=C/c2ccccn2)c1	50.1µM	20µM	3.55µM	25.1µM	0	0
CCOc1ccc(-c2cc3c(=O)n(CC(=O)Nc4c(C)cccc4C)ccn3n2)cc1	0	-	0	0	0	0
Nc1nc(-c2ccco2)cs1	45µM	0	0	0	0	0
Cn1c(SCc2ccccc2)nnc1-c1cccs1	0	0	0	0	0	0
C#CCOCCOCCOCCNc1nc(N2CCN(C(=O)[C@H](CCC(=O)O)n3cc(C(N)CO)nn3)CC2)nc(N2CCN(C(=O)[C@H](CCC(=O)O)n3cc(C(N)CC(C)C)nn3)CC2)n1 (stereo not given in full)	?	-	20µM	-	-	-
O=C(COC(=O)CCC(=O)c1ccc(Cl)cc1)NCc1ccco1	50µM	0	-	?	0	0
O=S(=O)(c1ccc(Cl)cc1)N1CCCN(c2nc3ccc(Cl)cc3s2)CC1	-	0	0	0	0	0
COc1ccc(C(c2nnnn2C2CCCCC2)N2CCN(c3ccc(OC)cc3)CC2)cc1 (stereo not given)	?	-	39.8µM	?	?	0
N#Cc1cccc(NC(=O)Nc2cccs2)c1	79µM	0	0	0	0	0
Cn1c(=O)[nH]c(=O)c2c1[nH]c(=S)n2CCCc1ccccc1	-	0	25.1µM	3.16µM	10µM	?
CCC(CO)Oc1cc(NCc2ccc(C)cc2)c2ncn(C(C)C)c2c1 (stereo not given)	-	0	-	56µM	0	0
Cc1cccc(-c2ccc3ncnc(N(C)Cc4ccco4)c3c2)c1	0[12.7 µM]	0	0	-	-	-
COc1ccc(NC(=O)C(C)Sc2ccccc2)cc1 (stereo not given)	44.7µM	-	0	0	0	0
CCC(C)NC(=O)c1cc2n(n1)CCCN(Cc1ccc(C)cc1)C2=O (stereo not given)	0	-	0	0	0	0
O=C(NCc1ccc(F)cc1)c1ccc(CS(=O)(=O)c2ccc(Cl)cc2)o1	0	-	0	0	0	0
CCN1CCN(S(=O)(=O)c2ccc(Cl)c(C(=O)Nc3ccccc3N3CCCC3)c2)CC1	0[0.501 µM]	0	?	?	0	0
O=C(OCC#CCSc1nnc(-c2cccc3ccccc23)o1)c1ccc(Br)cc1	0[12.7 µM]	0	0	0	0	0
CCCCCc1cc(=O)oc2c(C(CCN3CCCC(C)C3)c3ccc(N(C)C)cc3)c(OC)cc(OC)c12 (stereo not given)	0[12.7 µM]	-	11µM	25µM	25µM	0
C=CCn1cc(/C=N/Nc2nc3ccccc3[nH]2)c2ccccc21	50µM	0	40µM	40µM	?	?
Cn1ccnc1SCC(=O)c1ccc(Cl)cc1	50µM	-	0	0	0	0
COc1ccc(NC(=O)CN2C(=O)C(c3ccc(C(C)(C)C)cc3)=NC2(C)C)cc1Cl	0	-	0	0	0	0
COc1ccccc1C(=O)NN1C(=O)/C(=C/c2cccn2C)SC1=S	-	0	8.9µM	-	-	-
CC1=C(C(=O)OCc2ccccc2)C(c2ccc3ccccc3c2)NC(=O)N1CCCCCC(=O)O (stereo not given)	?	0	?	0	0	0
Clc1cccc(N2CCN(c3nc4ccccc4c4nc(-c5cccnc5)nn34)CC2)c1	0	-	0	0	0	0
SMILES	G9a inh	L3MBTL1 block	BAZ2B inh	JMJD2A Tudor	HP1b binding inh	GLS inhibitor
COc1ccc(S(=O)(=O)c2ccccc2)cc1NS(=O)(=O)c1cccc(C(=O)O)c1	0[2.33 µM]	0	?	?	0	0
CCOc1ccccc1C(=O)N1CCC(c2nc3ccccc3o2)CC1	0	-	0	0	0	0
Cc1ccc(S(=O)(=O)c2nc(Cc3ccccc3)oc2N2CCOCC2)cc1	2.2µM	0	0	?	0	0
COCCNC(=O)Nc1cc(C(=O)NCc2ccc(C(C)C)cc2)ccc1N1CCCC1	0	-	?	0	0	0
Cc1cccc(N2CCN(c3ccc4cc(S(=O)(=O)N5CCC(C)CC5)ccc4n3)CC2)c1C	?	-	0	0	0	0
Cc1ccc(C(=O)Oc2cccnc2)cc1[N+](=O)[O-]	?	0	0	0	0	0
COc1cccc2c1[C@@H]1CN(CCCCn3c(=O)[nH]c4c(sc5ncc(-c6ccccc6)nc54)c3=O)C[C@@H]1CO2	12.6µM	0	?	?	0	0
COC(=O)Cn1cccc1C(=O)c1ccccc1	0	0	0	0	0	0
CCCCC(=O)Nc1ccc(C(=O)NNC(=O)c2ccco2)cc1	0	0	0	0	0	0
CCC(C)(C)n1nnnc1C(c1cc2cc(C)cc(C)c2[nH]c1=O)N1CCN(Cc2ccc3c(c2)OCO3)CC1 (stereo not given)	0[12.7 µM]	-	0	0	0	0
Nc1ccccc1-c1ccc([N+](=O)[O-])cc1	-	-	-	0	0	0
Cc1cc2n(n1)SC(Nc1ccc(F)cc1)N2 (stereo not given)	1.4µM	0	0	20µM	0	0
CN(CC(=O)Nc1ccccc1Cl)C(=O)Cn1cc(C(F)(F)F)cc(Cl)c1=O	44.7µM	0	0	0	0	0
C=CCC(=O)N(CC)CC1CCCN(CCc2cccc(F)c2)C1 (stereo not given)	-	0	0	0	0	0
CCC(=O)c1ccc(OCCn2cncn2)cc1	0[12.7 µM]	0[11.4 µM]	0	0	0	0
NC(=NC1C2CC3CC(C2)CC1C3)Nc1ccc(I)cc1 (stereo not given)	28µM!	-	-	-	-	-
CCN(CC)S(=O)(=O)c1ccc(N2CCc3ccccc3C2)nc1	40µM	-	0	0	0	0
CC1(C)CC(=O)C(N=Nc2cccc([N+](=O)[O-])c2)=C(O)C1	50µM	0	?	?	0	0
Cc1ccc(NC(=O)N2CCC(=O)N2)cc1	?	0	0	32µM	0	0
COc1cccc(NC(=O)C(NCC2CCCCC2)c2ccccc2)c1 (stereo not given)	3.2µM	-	?	1µM	?	0
CCN(c1ccccc1)S(=O)(=O)c1cc(C(=O)O)ccc1C	0[0.501 µM]	?	50µM	0	0	0
O=S(=O)(c1ccc(Cl)cc1)N1CCC(N2CCCCCC2)CC1	2.51µM	-	79.4µM	2.51µM	?	0

Bioassay records: PubChem, National Center for Advancing Translational Sciences (NCATS)
